The record followed here is PubChem BioAssay (Tox21).

Records with an inconclusive call do not appear. Active and inactive are the calls of the source. Unless noted, the call rests on the fitted dose curve.
On the % scale 0 is the no-effect control and ±100 the full control effect.

Chain of Beta-2 adrenergic receptor (Homo sapiens) (P07550 whole entry, looked up): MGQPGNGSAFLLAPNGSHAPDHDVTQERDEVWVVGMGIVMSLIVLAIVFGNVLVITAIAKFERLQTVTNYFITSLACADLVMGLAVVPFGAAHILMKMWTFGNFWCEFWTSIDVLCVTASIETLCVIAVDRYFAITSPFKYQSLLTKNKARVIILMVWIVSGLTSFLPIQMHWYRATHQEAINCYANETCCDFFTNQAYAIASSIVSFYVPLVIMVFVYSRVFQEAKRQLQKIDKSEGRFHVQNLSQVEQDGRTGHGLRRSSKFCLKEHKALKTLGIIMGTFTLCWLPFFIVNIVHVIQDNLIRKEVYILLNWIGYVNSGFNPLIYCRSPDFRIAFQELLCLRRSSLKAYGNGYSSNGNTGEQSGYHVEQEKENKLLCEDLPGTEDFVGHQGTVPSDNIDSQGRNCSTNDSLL
Chain of D(2) dopamine receptor (Homo sapiens) (P14416 whole entry, looked up): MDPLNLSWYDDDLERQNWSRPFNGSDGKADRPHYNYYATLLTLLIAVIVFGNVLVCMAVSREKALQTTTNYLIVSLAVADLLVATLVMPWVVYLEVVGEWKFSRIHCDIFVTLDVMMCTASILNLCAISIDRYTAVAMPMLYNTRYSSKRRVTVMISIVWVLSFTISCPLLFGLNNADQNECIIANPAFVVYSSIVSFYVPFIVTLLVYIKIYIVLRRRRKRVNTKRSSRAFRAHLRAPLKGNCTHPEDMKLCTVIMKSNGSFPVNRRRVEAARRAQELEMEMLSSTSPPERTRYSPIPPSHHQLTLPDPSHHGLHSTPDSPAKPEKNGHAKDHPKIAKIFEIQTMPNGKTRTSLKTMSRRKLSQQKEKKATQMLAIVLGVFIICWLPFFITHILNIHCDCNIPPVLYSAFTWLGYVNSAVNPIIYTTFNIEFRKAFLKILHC

One assay concerns the target Beta-2 adrenergic receptor (Homo sapiens) (UniProt P07550). As to the kind of experiment: Adrenergic beta2 receptor (ADRB2) small molecule agonists, cell-based qHTS assay (AID 1963593).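 Further: CHO cells stably overexpressing human ADRB2.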 The note with it: CHO-ADRB2 cells, cAMP HTRF, 30 min; series mostly up to 92.4 µM; activation: at the top concentration. The essentials: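 CHO cells stably over-expressing ADRB2 were plated overnight at 37C, then dosed with compounds plus a stimulation mix containing 100uM IBMX and 25uM Ro-20-1724 for 0.5hr at room temperature. cAMP was measured by HTRF competition, 1hr.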
For orientation: Quantitative high-throughput screening tests each substance at several concentrations.
For the compound `S=C=NCCc1ccccc1`, the “activation” value was 13.4% (inactive).
With `CC(C)[C@@H](C(=O)O[C@@H](C#N)c1cccc(Oc2ccccc2)c1)c1ccc(Cl)cc1`, the “activation” value is -1.89% (inactive).
On to `O=C(Cl)c1ccc(Cl)cc1`, for which the “activation” value was 14.5% (inactive).
In the case of `CCCCP(CCCC)CCCC`, the “activation” value was 14.1% (inactive).
Take `CC(C)c1c(CN(C)C(C)Cc2ccccc2)n(C)n(-c2ccccc2)c1=O` (stereo unspecified): the “activation” value is 11.7% [at 42.5 µM] (inactive).
Still for that read-out and setting: the result for `COC(=O)C(c1ccccc1)C1CCCCN1` (stereo unspecified) reads 9.12% (inactive); that for `CC(=O)[O-].CC(=O)[O-].O.O.[Cd+2]`, 3.45% (inactive).
For the compound `C[C@H]1O[C@@H](O[C@H]2[C@@H](O)C[C@H](O[C@H]3[C@@H](O)C[C@H](O[C@H]4CC[C@@]5(C)[C@H](CC[C@@H]6[C@@H]5CC[C@]5(C)[C@@H](C7=CC(=O)OC7)CC[C@]65O)C4)O[C@@H]3C)O[C@@H]2C)C[C@H](O)[C@@H]1O`, the “activation” value is -12.6% [at 42.5 µM] (inactive).
On the same count and under the same terms, with `Nc1c(Cl)c(F)nc(OCC(=O)O)c1Cl` the figure was 0.978% (inactive); with `COCC(C)N(C(=O)CCl)c1c(C)csc1C` (stereo unspecified), 11.1% (inactive).
On to `CC(Cc1ccccc1)NCCn1cnc2c1c(=O)n(C)c(=O)n2C` (stereo unspecified), for which the “activation” value was 0.442% (inactive).
As to `COc1ccc(Cc2nccc3cc(OC)c(OC)cc23)cc1OC`, the “activation” value was 16.6% [at 42.5 µM] (inactive).
Turning to `Brc1ccc(Oc2ccc(Br)cc2Br)c(Br)c1`, the “activation” value was 0% (inactive).
In the case of `CC(C)N1C(=O)N(c2ccccc2)CSC1=NC(C)(C)C`, the “activation” value was 0.0235% (inactive).

A further assay concerns the target D(2) dopamine receptor (Homo sapiens) (UniProt P14416). As to the kind of experiment: Dopamine D2 receptor (DRD2) small molecule agonists, cell-based qHTS assay (AID 1963594). Further: nearly all actives have a fitted effect of over 35% in size. Further: potency means the concentration at half of the fitted maximal effect. Conditions: HEK293-DRD2 cAMP HTRF, agonist mode, 30 min; series mostly up to 92.4 µM; activation: at the top concentration. The essentials:
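HEK293 cells stably expressing human DRD2, pre-treated with PDE inhibitor Ro20-1724 (0.1 mM final) and compound 10 min at room temperature, then stimulated with NKH477 (200nM […]) for 30 min. cAMP read by HTRF (665/620 nm).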
On to `S=C=NCCc1ccccc1`, for which the “activation” value was 16.6% (inactive).
For `Clc1cc(Cl)c(-c2cc(Cl)c(Cl)cc2Cl)cc1Cl`, the “activation” value was 0.132% [at 42.5 µM] (inactive).
Turning to `CC1=C2C[C@H]3[C@@H](CC=C4C[C@@H](O)CC[C@@]43C)[C@@H]2CC[C@]12O[C@@H]1C[C@H](C)CN[C@H]1[C@H]2C`, the “activation” value was -21% [at 42.5 µM] (inactive).
With `Cc1nc2ccccc2c(=O)n1-c1ccccc1Cl`, the “activation” value is -0.0695% (inactive).
For the compound `CC(C)[C@@H](C(=O)O[C@@H](C#N)c1cccc(Oc2ccccc2)c1)c1ccc(Cl)cc1`, the Potency entry was “inactive”.
Turning to `O=C(Cl)c1ccc(Cl)cc1`, the “activation” value is -0.118% (inactive).
Take `CCCCOCN(C(=O)CCl)c1c(CC)cccc1CC`: the “activation” value was -14.2% (inactive).
For the compound `Nc1ccc([N+](=O)[O-])cc1Cl`, the “activation” value was 0.447% (inactive).
Regarding `CCCCP(CCCC)CCCC`, the “activation” value is 1.01% (inactive).
Regarding `CC(C)c1c(CN(C)C(C)Cc2ccccc2)n(C)n(-c2ccccc2)c1=O` (stereo unspecified), the “activation” value was 30.8% [at 42.5 µM] (inactive).
In the case of `C[C@]12C/C(=C/O)C(=O)C[C@@H]1CC[C@@H]1[C@@H]2CC[C@@]2(C)[C@H]1CC[C@]2(C)O`, the Potency result is “inactive”.
With `ClC1=C(Cl)[C@]2(Cl)[C@H]3[C@H]([C@H]4C=C[C@H]3C4)[C@@]1(Cl)C2(Cl)Cl`, the “activation” value is -3.55% (inactive).
Consider `COC(=O)C(c1ccccc1)C1CCCCN1` (stereo unspecified), for which the “activation” value is 2.62% (inactive).
Still for that read-out and setting: the result for `CC(=O)[O-].CC(=O)[O-].O.O.[Cd+2]` reads -0.75% (inactive).
`CN1C(=O)[C@@H](NC(=O)c2cc3ccccc3[nH]2)N=C(c2ccccc2)c2ccccc21`: the “activation” value was -3.75% [at 42.5 µM] (inactive).
On to `CCO[C@H]1O[C@@H]2OC3(C)CC[C@H]4[C@H](C)CC[C@@H]([C@H]1C)[C@@]24OO3`, for which the “activation” value is -4.99% [at 42.5 µM] (inactive).
As for `O=NN(CCO)CCO`, the “activation” value is -0.489% (inactive).
As for `C[C@H]1O[C@@H](O[C@H]2[C@@H](O)C[C@H](O[C@H]3[C@@H](O)C[C@H](O[C@H]4CC[C@@]5(C)[C@H](CC[C@@H]6[C@@H]5CC[C@]5(C)[C@@H](C7=CC(=O)OC7)CC[C@]65O)C4)O[C@@H]3C)O[C@@H]2C)C[C@H](O)[C@@H]1O`, the Potency result is “inactive”.
Regarding `[O-][Br+2]([O-])O`, the “activation” value was -1.02% [at 42.5 µM] (inactive).
For `C[C@@H]1C[C@@H]([C@H](O)CC2CC(=O)NC(=O)C2)C(=O)[C@@H](C)C1`, the Potency entry was “inactive”.
In the case of `Nc1c(Cl)c(F)nc(OCC(=O)O)c1Cl`, the “activation” value was -0.349% (inactive).
The same measure, in the same setting: with `OC(Cc1ccccc1Cl)(Cn1[nH]cnc1=S)C1(Cl)CC1` (stereo unspecified) the figure was -0.253% (inactive).
Same read-out and setting: the result for `N#CC(C#N)=C(C#N)C#N` reads 5.83% (inactive).
For the compound `CC1COC(Cn2cncn2)(c2ccc(Oc3ccc(Cl)cc3)cc2Cl)O1` (stereo unspecified), the “activation” value was -14.5% (inactive).
In the case of `COCC(C)N(C(=O)CCl)c1c(C)csc1C` (stereo unspecified), the “activation” value is 0.949% (inactive).
As to `N[C@@H](Cc1ccc(Oc2cc(I)c(O)c(I)c2)c(I)c1)C(=O)O`, the “activation” value is -1.73% [at 42.5 µM] (inactive).
Consider `CC(Cc1ccccc1)NCCn1cnc2c1c(=O)n(C)c(=O)n2C` (stereo unspecified), for which the “activation” value is -14.8% (inactive).
For `Cc1ccc([N+](=O)[O-])[c]2c1[O][Hg]2`, the Potency was 32.2 µM (active).
Same read-out and setting: with `CC1(C)C(C(=O)OC(C#N)c2cccc(Oc3ccccc3)c2)C1(C)C` (stereo unspecified) the entry was “inactive”.
For the compound `CCCN(CC1CC1)c1c([N+](=O)[O-])cc(C(F)(F)F)cc1[N+](=O)[O-]`, the “activation” value is 0.543% (inactive).
On to `COc1ccc(Cc2nccc3cc(OC)c(OC)cc23)cc1OC`, for which the “activation” value was -17.8% [at 42.5 µM] (inactive).
For the compound `COC1=CC(=O)O[C@@H](/C=C/c2ccc3c(c2)OCO3)C1`, the “activation” value is -5.57% (inactive).
Regarding `CC(C)N1C(=O)N(c2ccccc2)CSC1=NC(C)(C)C`, the “activation” value was -11.1% (inactive).
Consider `COC(=O)COc1ccc(Cl)cc1Cl`, for which the “activation” value is -1.74% (inactive).

For a further assay the target is unchanged. As to the kind of experiment: Dopamine D2 receptor (DRD2) small molecule antagonists, cell-based qHTS assay (AID 1963595; active means well fitted inhibition curve with a large enough effect in the signal ratio in the repeat runs, with a control signal flat; the % refers to the signal ratio; further: potency means the concentration at half of the fitted maximal effect). The note with it: HEK293-DRD2 cAMP HTRF antagonist mode; series mostly up to 92.4 µM; activity change, negative = inhibition: at the top concentration. The essentials: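 Human DRD2 antagonist qHTS measuring cAMP by HTRF. The cells are exposed to compound for 10 min, then to NKH477 (200 nM) and quinpirole (12 nM) for 30 min at RT, with Ro20-1724 (0.1 mM) present throughout.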
In the case of `S=C=NCCc1ccccc1`, the “activity change, negative = inhibition” value is 9.54% (inactive).
With `CC1=C2C[C@H]3[C@@H](CC=C4C[C@@H](O)CC[C@@]43C)[C@@H]2CC[C@]12O[C@@H]1C[C@H](C)CN[C@H]1[C@H]2C`, the “activity change, negative = inhibition” value was 0.276% [at 42.5 µM] (inactive).
With `Cc1nc2ccccc2c(=O)n1-c1ccccc1Cl`, the “activity change, negative = inhibition” value is -8.59% (inactive).
Turning to `ClC1=C(Cl)[C@]2(Cl)[C@H]3[C@H]([C@@H]4C=C[C@H]3C4)[C@@]1(Cl)C2(Cl)Cl`, the Potency result was “inactive”.
With `CC(C)[C@@H](C(=O)O[C@@H](C#N)c1cccc(Oc2ccccc2)c1)c1ccc(Cl)cc1`, the Potency entry was “inactive”.
`O=C(Cl)c1ccc(Cl)cc1`: the “activity change, negative = inhibition” value was 5.34% (inactive).
For `Nc1ccc([N+](=O)[O-])cc1Cl`, the “activity change, negative = inhibition” value was 3.22% (inactive).
`CCCCP(CCCC)CCCC`: the “activity change, negative = inhibition” value is 0.38% (inactive).
Same read-out and setting: with `C[C@]12C/C(=C/O)C(=O)C[C@@H]1CC[C@@H]1[C@@H]2CC[C@@]2(C)[C@H]1CC[C@]2(C)O` the figure was -2.83% [at 42.5 µM] (inactive); with `ClC1=C(Cl)[C@]2(Cl)[C@H]3[C@H]([C@H]4C=C[C@H]3C4)[C@@]1(Cl)C2(Cl)Cl`, -21.9% (inactive).
Consider `COC(=O)C(c1ccccc1)C1CCCCN1` (stereo unspecified), for which the “activity change, negative = inhibition” value is -1.75% (inactive).
Regarding `CC(=O)[O-].CC(=O)[O-].O.O.[Cd+2]`, the “activity change, negative = inhibition” value was -1.6% (inactive).
The same measure, in the same setting: the result for `CN1C(=O)[C@@H](NC(=O)c2cc3ccccc3[nH]2)N=C(c2ccccc2)c2ccccc21` reads 7.7% [at 42.5 µM] (inactive); that for `CCO[C@H]1O[C@@H]2OC3(C)CC[C@H]4[C@H](C)CC[C@@H]([C@H]1C)[C@@]24OO3`, 17.1% [at 42.5 µM] (inactive); that for `CCOC(=O)C(Cl)Cc1cc(-n2nc(C)n(C(F)F)c2=O)c(F)cc1Cl` (stereo unspecified), -18.2% (inactive).
As to `C[C@H]1O[C@@H](O[C@H]2[C@@H](O)C[C@H](O[C@H]3[C@@H](O)C[C@H](O[C@H]4CC[C@@]5(C)[C@H](CC[C@@H]6[C@@H]5CC[C@]5(C)[C@@H](C7=CC(=O)OC7)CC[C@]65O)C4)O[C@@H]3C)O[C@@H]2C)C[C@H](O)[C@@H]1O`, the Potency entry is “inactive”.
For the compound `[O-][Br+2]([O-])O`, the “activity change, negative = inhibition” value is -0.825% [at 42.5 µM] (inactive).
As for `C[C@@H]1C[C@@H]([C@H](O)CC2CC(=O)NC(=O)C2)C(=O)[C@@H](C)C1`, the Potency entry is “inactive”.
Take `Nc1c(Cl)c(F)nc(OCC(=O)O)c1Cl`: the “activity change, negative = inhibition” value was -6.63% (inactive).
`OC(Cc1ccccc1Cl)(Cn1[nH]cnc1=S)C1(Cl)CC1` (stereo unspecified): the “activity change, negative = inhibition” value is -3.69% (inactive).
Regarding `CC1COC(Cn2cncn2)(c2ccc(Oc3ccc(Cl)cc3)cc2Cl)O1` (stereo unspecified), the “activity change, negative = inhibition” value is -23.4% (inactive).
For the compound `COCC(C)N(C(=O)CCl)c1c(C)csc1C` (stereo unspecified), the “activity change, negative = inhibition” value is 3.4% (inactive).
Turning to `N[C@@H](Cc1ccc(Oc2cc(I)c(O)c(I)c2)c(I)c1)C(=O)O`, the “activity change, negative = inhibition” value is 4.16% [at 42.5 µM] (inactive).
For `CCOc1cc(Oc2ccc(C(F)(F)F)cc2Cl)ccc1[N+](=O)[O-]`, the Potency result was “inactive”.
`CC(Cc1ccccc1)NCCn1cnc2c1c(=O)n(C)c(=O)n2C` (stereo unspecified): the “activity change, negative = inhibition” value was -4.09% (inactive).
For `CC1(C)C(C(=O)OC(C#N)c2cccc(Oc3ccccc3)c2)C1(C)C` (stereo unspecified), the Potency result was “inactive”.
Same read-out and setting: the result for `C=C(C)C(=O)[O][Sn]([CH2]CCC)([CH2]CCC)[CH2]CCC` reads 2.43 µM (active).
Turning to `CCCN(CC1CC1)c1c([N+](=O)[O-])cc(C(F)(F)F)cc1[N+](=O)[O-]`, the “activity change, negative = inhibition” value was 0.236% (inactive).
On the same count and under the same terms, with `COc1ccc(Cc2nccc3cc(OC)c(OC)cc23)cc1OC` the figure was -24.8% [at 42.5 µM] (inactive).
For the compound `COC1=CC(=O)O[C@@H](/C=C/c2ccc3c(c2)OCO3)C1`, the “activity change, negative = inhibition” value is -0.614% (inactive).
For the compound `Brc1ccc(Oc2ccc(Br)cc2Br)c(Br)c1`, the “activity change, negative = inhibition” value is 12.1% (inactive).
In the case of `CC(C)N1C(=O)N(c2ccccc2)CSC1=NC(C)(C)C`, the “activity change, negative = inhibition” value is -26.9% (inactive).
Consider `COC(=O)COc1ccc(Cl)cc1Cl`, for which the “activity change, negative = inhibition” value is 2.48% (inactive).
